# Assays:
# Assay in all cases: DAPPL (digital affinity profiling via proximity ligation, sequencing); 10 mM Tris-HCl pH 7.5, 50 mM NaCl, 1 mM DTT, 4% glycerol, room temperature, 30 min; GST-TFs on glutathione beads, 16-mer random dsDNA library, 0.1% formaldehyde crosslink after washing; high values mean tight binding
# FEV = target: T1, FEV (Homo sapiens, UniProt Q99581 1-238); conditions: protein: recombinant; tags: N-terminal GST; dsDNA, one strand shown
# T1 sequence: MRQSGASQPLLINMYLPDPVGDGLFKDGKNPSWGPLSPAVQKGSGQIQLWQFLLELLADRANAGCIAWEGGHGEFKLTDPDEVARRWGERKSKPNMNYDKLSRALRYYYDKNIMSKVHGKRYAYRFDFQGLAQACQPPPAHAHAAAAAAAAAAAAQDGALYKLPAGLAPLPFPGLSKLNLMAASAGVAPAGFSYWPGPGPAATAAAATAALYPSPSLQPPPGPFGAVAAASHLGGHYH
# Outline: (§1)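 Binding signal is given per hexamer as its read frequency for a factor divided by its frequency in the tag-only sample. GST-fused human transcription factors were expressed in yeast, captured on glutathione beads, barcoded with DNA and pooled with that sample, then incubated with 200 nmole of a 16-mer random double-stranded DNA library in Tris/NaCl/DTT/glycerol buffer for 30 min at room temperature. The pools were then washed, crosslinked, proximity-ligated, amplified by PCR and sequenced on an Illumina NextSeq500.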
# ETV5 = ETV5 (Homo sapiens, UniProt P41161 1-510); conditions: protein: recombinant; tags: N-terminal GST; dsDNA, one strand shown
# Outline: as §1
# HSF1 = HSF1 (Homo sapiens, UniProt Q00613 1-529); conditions: protein: recombinant; tags: N-terminal GST; chain copies: 3; dsDNA, one strand shown
# Outline: as §1
# SPIC = target: T2, SPIC (Homo sapiens, UniProt Q8N5J4 1-248); conditions: protein: recombinant; tags: N-terminal GST; dsDNA, one strand shown
# T2 sequence: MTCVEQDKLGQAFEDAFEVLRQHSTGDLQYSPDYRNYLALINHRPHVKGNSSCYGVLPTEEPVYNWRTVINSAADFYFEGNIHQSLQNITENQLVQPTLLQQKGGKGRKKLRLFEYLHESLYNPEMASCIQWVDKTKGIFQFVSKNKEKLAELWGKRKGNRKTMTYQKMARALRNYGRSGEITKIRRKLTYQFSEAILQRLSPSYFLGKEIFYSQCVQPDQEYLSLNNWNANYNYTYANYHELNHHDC
# Outline: as §1
# ELF4 = ELF4 (Homo sapiens, UniProt Q99607 1-663); conditions: protein: recombinant; tags: N-terminal GST; dsDNA, one strand shown
# Outline: as §1
# ELK4 = target: T3, ELK4 (Homo sapiens, UniProt P28324-2 1-405); conditions: protein: recombinant; tags: N-terminal GST; dsDNA, one strand shown
# T3 sequence: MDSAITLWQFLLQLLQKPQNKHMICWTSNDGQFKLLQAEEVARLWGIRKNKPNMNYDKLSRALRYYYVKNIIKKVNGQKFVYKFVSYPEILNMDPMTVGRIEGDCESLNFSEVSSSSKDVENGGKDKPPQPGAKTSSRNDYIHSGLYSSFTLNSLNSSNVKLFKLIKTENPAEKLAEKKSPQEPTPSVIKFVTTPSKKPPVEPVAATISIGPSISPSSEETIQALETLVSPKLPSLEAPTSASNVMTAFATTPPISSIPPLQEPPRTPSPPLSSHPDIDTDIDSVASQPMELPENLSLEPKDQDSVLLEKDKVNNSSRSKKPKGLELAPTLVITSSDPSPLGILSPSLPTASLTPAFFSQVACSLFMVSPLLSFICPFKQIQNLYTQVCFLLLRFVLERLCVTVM
# Outline: as §1
# ETV2 = target: T4, ETV2 (Homo sapiens, UniProt O00321 1-342); conditions: protein: recombinant; tags: N-terminal GST; dsDNA, one strand shown
# T4 sequence: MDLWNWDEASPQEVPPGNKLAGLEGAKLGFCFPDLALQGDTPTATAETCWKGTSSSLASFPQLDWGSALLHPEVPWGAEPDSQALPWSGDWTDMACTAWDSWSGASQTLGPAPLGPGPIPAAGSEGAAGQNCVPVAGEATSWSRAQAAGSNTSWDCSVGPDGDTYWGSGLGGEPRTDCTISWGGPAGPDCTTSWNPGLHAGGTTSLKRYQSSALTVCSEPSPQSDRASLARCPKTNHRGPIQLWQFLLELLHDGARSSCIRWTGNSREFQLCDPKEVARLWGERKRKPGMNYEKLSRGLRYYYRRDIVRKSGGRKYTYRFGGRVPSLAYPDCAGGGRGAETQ
# Outline: as §1
# ELF3 = target: T5, ELF3 (Homo sapiens, UniProt P78545 1-371); conditions: protein: recombinant; tags: N-terminal GST; dsDNA, one strand shown
# T5 sequence: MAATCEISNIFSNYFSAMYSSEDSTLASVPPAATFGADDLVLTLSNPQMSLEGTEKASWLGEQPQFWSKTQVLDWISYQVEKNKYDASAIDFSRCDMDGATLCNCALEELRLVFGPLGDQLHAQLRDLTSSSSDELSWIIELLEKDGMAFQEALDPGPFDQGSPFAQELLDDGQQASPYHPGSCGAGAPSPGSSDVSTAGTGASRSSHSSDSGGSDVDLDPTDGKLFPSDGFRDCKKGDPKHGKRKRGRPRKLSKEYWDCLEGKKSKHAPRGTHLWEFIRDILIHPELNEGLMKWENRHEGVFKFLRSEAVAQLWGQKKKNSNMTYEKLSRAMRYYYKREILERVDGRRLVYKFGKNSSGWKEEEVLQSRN
# Outline: as §1
# CRX = CRX (Homo sapiens, UniProt O43186 1-299); conditions: protein: recombinant; tags: N-terminal GST; dsDNA, one strand shown
# Outline: as §1
# ETV1 = ETV1 (Homo sapiens, UniProt P50549 1-477); conditions: protein: recombinant; tags: N-terminal GST; dsDNA, one strand shown
# Outline: as §1
# Sequence of HSF1 (Q00613 whole entry): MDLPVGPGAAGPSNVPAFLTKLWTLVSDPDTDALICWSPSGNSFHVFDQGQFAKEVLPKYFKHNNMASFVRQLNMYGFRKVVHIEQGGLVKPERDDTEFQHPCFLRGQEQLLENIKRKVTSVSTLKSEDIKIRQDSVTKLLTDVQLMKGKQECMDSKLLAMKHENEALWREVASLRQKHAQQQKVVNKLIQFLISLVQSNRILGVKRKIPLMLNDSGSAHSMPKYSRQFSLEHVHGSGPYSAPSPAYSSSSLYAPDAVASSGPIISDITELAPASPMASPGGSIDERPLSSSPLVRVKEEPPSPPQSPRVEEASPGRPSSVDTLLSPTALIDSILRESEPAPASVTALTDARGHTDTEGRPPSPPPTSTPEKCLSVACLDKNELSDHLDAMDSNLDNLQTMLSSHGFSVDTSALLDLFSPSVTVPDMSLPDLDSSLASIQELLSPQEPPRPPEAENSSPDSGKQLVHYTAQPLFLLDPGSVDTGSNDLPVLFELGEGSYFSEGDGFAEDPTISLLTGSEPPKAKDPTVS
# Sequence of ELF4 (Q99607 whole entry): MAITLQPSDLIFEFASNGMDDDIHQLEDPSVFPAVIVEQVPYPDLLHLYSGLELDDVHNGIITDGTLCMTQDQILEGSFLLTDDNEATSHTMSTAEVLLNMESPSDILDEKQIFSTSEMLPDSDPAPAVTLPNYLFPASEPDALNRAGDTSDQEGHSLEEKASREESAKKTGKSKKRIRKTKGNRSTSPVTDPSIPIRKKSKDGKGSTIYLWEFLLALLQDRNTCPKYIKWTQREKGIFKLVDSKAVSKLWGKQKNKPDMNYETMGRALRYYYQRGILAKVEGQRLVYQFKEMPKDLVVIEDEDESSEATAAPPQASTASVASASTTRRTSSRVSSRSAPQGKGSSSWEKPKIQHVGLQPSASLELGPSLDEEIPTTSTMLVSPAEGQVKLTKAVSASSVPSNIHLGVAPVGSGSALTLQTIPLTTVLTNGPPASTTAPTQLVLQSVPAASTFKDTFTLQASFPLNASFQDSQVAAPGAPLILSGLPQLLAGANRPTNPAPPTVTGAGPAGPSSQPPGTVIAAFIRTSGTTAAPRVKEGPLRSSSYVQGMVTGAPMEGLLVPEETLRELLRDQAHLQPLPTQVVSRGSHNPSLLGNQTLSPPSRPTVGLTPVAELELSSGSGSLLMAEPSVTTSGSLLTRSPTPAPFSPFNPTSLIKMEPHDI
# Sequence of CRX (O43186 whole entry): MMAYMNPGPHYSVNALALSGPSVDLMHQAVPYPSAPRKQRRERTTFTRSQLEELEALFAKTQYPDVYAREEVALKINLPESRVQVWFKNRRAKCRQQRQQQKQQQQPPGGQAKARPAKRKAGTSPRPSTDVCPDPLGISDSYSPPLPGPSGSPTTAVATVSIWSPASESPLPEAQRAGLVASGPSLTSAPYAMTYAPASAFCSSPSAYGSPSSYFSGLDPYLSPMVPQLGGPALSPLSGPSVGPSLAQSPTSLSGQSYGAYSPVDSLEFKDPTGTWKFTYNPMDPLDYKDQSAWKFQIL
# Sequence of ETV1 (P50549 whole entry): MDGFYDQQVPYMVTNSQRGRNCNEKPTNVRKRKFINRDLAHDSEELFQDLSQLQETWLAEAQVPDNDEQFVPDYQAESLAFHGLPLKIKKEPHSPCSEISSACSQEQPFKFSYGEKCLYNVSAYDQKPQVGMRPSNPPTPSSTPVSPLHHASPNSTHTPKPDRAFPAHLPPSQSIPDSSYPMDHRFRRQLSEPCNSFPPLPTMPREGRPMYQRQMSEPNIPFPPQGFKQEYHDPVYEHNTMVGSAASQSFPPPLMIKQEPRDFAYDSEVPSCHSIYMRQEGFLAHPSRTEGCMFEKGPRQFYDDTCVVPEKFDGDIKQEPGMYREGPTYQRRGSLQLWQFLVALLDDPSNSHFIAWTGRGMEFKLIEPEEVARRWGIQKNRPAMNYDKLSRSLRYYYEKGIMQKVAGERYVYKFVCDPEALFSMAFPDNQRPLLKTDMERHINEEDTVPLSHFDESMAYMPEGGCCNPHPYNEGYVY
# Sequence of ETV5 (P41161 whole entry): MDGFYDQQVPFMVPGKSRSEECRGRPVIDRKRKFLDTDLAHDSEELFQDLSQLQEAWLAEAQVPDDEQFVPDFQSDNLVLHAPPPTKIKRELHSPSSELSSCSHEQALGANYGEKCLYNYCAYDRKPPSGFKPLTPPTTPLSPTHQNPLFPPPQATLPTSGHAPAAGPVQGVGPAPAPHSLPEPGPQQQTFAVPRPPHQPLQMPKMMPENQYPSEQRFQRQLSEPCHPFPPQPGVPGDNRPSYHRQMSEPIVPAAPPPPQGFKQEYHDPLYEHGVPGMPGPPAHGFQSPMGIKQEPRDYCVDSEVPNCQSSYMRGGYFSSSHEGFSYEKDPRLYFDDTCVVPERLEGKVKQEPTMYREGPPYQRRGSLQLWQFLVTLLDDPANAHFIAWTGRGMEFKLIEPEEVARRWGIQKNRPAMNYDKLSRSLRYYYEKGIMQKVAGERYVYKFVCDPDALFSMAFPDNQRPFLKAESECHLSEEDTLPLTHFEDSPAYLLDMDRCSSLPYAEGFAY
sequence,measurement,setting,value
CTTAGC,binding signal,FEV,"1.12 fold enrichment (6-mer frequency, TF over GST control)"
same,binding signal,ETV5,"1.18 fold enrichment (6-mer frequency, TF over GST control)"
same,binding signal,HSF1,"1.47 fold enrichment (6-mer frequency, TF over GST control)"
same,binding signal,SPIC,"1.35 fold enrichment (6-mer frequency, TF over GST control)"
same,binding signal,ELF4,"1.28 fold enrichment (6-mer frequency, TF over GST control)"
same,binding signal,ELK4,"1.21 fold enrichment (6-mer frequency, TF over GST control)"
same,binding signal,ETV2,"1.3 fold enrichment (6-mer frequency, TF over GST control)"
same,binding signal,ELF3,"1.07 fold enrichment (6-mer frequency, TF over GST control)"
same,binding signal,CRX,"2.17 fold enrichment (6-mer frequency, TF over GST control)"
same,binding signal,ETV1,"1.24 fold enrichment (6-mer frequency, TF over GST control)"

# — article PMC7862700, “An all-to-all approach to the identification of sequence-specific readers for epigenetic DNA modifications on cytosine”
